In test [1] the target is T1, Serine/threonine-protein kinase D2 (Homo sapiens) (UniProt Q9BZL6).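 Also: mean value of PRKD2 inhibition, from the GSK PKIS screening panel.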
T1 sequence (whole entry): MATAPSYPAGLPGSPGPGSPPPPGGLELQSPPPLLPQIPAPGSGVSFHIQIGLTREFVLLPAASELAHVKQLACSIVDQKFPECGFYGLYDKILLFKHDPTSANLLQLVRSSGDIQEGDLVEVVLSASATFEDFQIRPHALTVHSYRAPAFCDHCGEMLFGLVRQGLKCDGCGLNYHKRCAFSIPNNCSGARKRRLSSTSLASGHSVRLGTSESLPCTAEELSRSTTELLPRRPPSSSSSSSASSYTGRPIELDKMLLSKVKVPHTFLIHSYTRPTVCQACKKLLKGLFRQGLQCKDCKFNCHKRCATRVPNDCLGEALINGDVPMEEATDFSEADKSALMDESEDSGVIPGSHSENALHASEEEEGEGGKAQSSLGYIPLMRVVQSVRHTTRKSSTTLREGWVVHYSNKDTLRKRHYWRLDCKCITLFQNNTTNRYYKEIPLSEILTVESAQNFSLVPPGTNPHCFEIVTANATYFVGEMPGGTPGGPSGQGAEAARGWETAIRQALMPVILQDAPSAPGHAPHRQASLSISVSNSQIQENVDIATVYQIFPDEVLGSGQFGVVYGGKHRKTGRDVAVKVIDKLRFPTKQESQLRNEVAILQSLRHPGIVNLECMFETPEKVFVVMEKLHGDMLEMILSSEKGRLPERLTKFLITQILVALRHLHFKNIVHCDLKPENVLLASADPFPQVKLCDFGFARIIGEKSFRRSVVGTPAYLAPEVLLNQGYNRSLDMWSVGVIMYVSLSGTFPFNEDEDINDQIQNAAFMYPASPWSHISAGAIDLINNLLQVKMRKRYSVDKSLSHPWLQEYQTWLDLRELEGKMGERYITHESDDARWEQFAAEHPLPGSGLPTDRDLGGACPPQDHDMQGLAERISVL
The following applies: at 1 µM.

The target of test [2] is T2, Serine/threonine-protein kinase D3 (Homo sapiens) (UniProt O94806).
T2 sequence (whole entry): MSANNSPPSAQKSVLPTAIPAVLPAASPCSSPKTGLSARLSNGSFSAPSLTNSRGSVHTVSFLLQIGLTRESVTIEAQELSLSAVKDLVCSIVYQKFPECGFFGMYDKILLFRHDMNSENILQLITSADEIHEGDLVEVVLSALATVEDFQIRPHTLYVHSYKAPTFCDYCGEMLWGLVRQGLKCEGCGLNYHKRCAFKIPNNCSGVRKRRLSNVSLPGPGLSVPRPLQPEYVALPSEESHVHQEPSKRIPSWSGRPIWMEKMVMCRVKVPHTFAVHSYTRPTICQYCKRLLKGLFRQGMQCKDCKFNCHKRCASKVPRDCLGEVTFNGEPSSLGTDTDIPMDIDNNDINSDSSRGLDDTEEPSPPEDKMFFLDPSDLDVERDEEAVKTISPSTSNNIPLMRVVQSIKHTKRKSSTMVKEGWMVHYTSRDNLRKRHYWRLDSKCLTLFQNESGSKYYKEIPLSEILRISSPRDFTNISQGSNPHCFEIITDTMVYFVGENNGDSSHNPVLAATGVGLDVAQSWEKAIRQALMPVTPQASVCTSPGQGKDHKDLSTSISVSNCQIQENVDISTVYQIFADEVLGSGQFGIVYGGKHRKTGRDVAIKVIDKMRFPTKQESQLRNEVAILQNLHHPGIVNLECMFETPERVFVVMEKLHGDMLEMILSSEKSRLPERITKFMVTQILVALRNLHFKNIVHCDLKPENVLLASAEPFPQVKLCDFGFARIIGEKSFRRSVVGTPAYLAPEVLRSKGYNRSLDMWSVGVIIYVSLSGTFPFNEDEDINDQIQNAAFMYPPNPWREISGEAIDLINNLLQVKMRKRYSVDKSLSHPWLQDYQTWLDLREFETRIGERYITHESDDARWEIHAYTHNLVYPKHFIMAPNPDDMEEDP
Particulars: at 0.1 µM.

Test [3] has as its target T2, Serine/threonine-protein kinase D3 (Homo sapiens). The following applies: at 1 µM.
Test [4] has as its target T3, cGMP-dependent protein kinase 1 (Homo sapiens) (UniProt Q13976).
T3 sequence (whole entry): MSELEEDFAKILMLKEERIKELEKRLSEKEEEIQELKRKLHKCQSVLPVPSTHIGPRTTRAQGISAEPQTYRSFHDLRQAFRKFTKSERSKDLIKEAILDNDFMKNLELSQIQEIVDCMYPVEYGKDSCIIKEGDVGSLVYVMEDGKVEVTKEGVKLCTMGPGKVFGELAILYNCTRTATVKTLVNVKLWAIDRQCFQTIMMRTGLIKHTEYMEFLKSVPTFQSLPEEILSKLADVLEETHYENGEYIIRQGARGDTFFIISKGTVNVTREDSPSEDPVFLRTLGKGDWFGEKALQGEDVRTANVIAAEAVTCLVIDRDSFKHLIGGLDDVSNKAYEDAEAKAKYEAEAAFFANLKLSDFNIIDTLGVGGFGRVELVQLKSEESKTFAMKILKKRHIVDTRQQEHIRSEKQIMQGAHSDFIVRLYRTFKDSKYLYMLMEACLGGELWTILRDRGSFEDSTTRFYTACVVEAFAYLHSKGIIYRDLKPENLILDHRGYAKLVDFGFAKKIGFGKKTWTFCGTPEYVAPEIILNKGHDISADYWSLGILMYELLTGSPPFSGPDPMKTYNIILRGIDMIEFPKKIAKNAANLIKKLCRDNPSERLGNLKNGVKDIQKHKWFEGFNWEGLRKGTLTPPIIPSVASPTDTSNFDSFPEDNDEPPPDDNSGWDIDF
The following applies: at 0.1 µM.

The target of test [5] is T3, cGMP-dependent protein kinase 1 (Homo sapiens). The following applies: at 1 µM.
The target in test [6] is T4, cGMP-dependent protein kinase 2 (Homo sapiens) (UniProt Q13237).
T4 sequence (whole entry): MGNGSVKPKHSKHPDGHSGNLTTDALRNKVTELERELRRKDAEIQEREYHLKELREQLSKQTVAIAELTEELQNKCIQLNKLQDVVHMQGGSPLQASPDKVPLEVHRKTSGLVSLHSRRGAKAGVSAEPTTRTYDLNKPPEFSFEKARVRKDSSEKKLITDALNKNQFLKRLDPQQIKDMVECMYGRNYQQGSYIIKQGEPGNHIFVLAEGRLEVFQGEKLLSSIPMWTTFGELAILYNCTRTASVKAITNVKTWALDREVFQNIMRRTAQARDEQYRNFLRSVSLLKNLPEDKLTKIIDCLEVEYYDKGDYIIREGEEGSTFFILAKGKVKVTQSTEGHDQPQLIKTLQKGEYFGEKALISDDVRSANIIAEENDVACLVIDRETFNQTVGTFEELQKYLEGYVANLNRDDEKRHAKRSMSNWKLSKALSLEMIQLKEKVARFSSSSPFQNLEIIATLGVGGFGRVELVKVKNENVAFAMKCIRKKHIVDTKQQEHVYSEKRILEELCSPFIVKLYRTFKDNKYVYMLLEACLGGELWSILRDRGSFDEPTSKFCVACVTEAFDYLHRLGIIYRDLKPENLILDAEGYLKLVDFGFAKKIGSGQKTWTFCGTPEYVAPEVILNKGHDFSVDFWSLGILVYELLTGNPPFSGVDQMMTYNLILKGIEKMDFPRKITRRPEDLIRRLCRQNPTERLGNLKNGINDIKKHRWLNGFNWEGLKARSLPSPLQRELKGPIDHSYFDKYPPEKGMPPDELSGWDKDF
Particulars: at 0.1 µM.

Test [7] has as its target T4, cGMP-dependent protein kinase 2 (Homo sapiens). Particulars: at 1 µM.
The target in test [8] is T5, cAMP-dependent protein kinase catalytic subunit PRKX (Homo sapiens) (UniProt P51817).
T5 sequence (whole entry): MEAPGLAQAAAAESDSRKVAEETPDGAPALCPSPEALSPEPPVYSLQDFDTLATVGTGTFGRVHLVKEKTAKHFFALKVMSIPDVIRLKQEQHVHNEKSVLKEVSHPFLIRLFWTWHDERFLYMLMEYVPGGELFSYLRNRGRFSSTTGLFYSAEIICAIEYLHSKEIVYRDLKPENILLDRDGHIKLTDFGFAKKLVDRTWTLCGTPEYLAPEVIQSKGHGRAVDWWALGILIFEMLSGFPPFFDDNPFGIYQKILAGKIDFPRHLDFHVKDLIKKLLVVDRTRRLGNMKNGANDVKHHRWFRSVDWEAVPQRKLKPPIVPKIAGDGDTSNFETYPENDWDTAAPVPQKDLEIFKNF
The following applies: at 0.1 µM.

Test [9] concerns the target T5, cAMP-dependent protein kinase catalytic subunit PRKX (Homo sapiens). The following applies: at 1 µM.
The target of test [10] is Rho-associated protein kinase 1 (Homo sapiens) (UniProt Q13464). Particulars: at 0.1 µM.
Test [11] has the same target. Particulars: at 1 µM.
Test [12] addresses Rho-associated protein kinase 2 (Homo sapiens) (UniProt O75116). Particulars: at 0.1 µM.
The target is the same in test [13]. Particulars: at 1 µM.
In test [14] the target is Ribosomal protein S6 kinase alpha-1 (Homo sapiens) (UniProt Q15418). Particulars: at 0.1 µM.
The target is the same in test [15]. Particulars: at 1 µM.
In test [16] the target is Ribosomal protein S6 kinase alpha-3 (Homo sapiens) (UniProt P51812). The following applies: at 0.1 µM.
The target is the same in test [17]. Particulars: at 1 µM.
The target of test [18] is Ribosomal protein S6 kinase alpha-2 (Homo sapiens) (UniProt Q15349). The following applies: at 0.1 µM.
The target is the same in test [19]. Particulars: at 1 µM.
The target of test [20] is Ribosomal protein S6 kinase alpha-6 (Homo sapiens) (UniProt Q9UK32). Particulars: at 0.1 µM.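 Also: reported value is the mean inhibition of RSK4, from the GSK PKIS kinase inhibitor screen.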

Chain of Ribosomal protein S6 kinase alpha-1 (Homo sapiens) (Q15418 whole entry): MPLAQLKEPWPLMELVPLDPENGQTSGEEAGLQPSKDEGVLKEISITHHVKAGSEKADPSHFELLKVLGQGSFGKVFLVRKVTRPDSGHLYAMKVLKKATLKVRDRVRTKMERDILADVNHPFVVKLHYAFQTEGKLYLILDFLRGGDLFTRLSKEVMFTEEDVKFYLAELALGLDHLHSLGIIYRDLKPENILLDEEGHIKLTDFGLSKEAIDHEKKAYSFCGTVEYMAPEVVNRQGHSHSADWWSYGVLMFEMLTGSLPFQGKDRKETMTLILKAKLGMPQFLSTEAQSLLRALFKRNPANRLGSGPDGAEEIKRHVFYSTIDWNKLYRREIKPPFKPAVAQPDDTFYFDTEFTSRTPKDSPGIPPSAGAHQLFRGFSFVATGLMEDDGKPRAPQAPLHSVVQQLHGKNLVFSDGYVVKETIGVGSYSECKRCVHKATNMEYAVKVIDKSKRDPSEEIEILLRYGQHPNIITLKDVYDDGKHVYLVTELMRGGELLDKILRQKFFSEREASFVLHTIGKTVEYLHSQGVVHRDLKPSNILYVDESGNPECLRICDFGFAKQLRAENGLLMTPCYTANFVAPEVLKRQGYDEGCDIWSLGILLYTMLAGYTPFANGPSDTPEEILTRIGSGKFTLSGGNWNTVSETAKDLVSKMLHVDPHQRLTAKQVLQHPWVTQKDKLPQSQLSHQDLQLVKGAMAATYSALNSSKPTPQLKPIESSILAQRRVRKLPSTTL
Chain of Rho-associated protein kinase 1 (Homo sapiens) (Q13464 2-1354 limits assumed): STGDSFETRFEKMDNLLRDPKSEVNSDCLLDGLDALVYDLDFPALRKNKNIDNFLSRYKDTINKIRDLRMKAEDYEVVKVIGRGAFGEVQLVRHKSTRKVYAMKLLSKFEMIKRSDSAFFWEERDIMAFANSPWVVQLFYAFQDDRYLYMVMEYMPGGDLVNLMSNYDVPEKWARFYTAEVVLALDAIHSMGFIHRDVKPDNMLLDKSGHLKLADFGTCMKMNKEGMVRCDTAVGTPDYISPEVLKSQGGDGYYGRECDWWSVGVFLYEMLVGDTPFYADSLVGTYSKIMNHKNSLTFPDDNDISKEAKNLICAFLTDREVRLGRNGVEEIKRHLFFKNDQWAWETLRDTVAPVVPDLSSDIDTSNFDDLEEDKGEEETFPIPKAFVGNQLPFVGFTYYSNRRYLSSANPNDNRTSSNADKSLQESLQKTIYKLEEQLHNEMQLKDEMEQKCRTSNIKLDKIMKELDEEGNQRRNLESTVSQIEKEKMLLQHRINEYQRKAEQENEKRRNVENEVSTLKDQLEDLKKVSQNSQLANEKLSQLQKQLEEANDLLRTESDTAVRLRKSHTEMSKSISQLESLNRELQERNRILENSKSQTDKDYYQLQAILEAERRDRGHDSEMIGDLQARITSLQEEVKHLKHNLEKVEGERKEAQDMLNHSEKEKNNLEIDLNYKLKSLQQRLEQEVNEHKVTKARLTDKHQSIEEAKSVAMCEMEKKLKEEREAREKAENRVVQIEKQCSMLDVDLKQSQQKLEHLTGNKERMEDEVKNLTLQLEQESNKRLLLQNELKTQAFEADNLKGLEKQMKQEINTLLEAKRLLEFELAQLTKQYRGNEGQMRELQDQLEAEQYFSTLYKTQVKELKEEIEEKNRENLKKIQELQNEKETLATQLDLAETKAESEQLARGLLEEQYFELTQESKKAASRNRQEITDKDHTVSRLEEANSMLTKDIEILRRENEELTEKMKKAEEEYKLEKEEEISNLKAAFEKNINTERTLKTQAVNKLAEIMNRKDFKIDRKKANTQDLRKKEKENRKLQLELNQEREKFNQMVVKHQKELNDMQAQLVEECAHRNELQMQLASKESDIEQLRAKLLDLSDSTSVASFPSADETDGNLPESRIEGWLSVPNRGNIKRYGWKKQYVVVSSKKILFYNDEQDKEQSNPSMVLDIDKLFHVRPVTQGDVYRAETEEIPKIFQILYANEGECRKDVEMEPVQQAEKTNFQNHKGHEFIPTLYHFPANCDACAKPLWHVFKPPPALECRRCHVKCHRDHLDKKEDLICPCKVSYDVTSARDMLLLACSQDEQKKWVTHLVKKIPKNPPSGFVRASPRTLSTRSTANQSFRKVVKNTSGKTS
Chain of Ribosomal protein S6 kinase alpha-2 (Homo sapiens) (Q15349 whole entry): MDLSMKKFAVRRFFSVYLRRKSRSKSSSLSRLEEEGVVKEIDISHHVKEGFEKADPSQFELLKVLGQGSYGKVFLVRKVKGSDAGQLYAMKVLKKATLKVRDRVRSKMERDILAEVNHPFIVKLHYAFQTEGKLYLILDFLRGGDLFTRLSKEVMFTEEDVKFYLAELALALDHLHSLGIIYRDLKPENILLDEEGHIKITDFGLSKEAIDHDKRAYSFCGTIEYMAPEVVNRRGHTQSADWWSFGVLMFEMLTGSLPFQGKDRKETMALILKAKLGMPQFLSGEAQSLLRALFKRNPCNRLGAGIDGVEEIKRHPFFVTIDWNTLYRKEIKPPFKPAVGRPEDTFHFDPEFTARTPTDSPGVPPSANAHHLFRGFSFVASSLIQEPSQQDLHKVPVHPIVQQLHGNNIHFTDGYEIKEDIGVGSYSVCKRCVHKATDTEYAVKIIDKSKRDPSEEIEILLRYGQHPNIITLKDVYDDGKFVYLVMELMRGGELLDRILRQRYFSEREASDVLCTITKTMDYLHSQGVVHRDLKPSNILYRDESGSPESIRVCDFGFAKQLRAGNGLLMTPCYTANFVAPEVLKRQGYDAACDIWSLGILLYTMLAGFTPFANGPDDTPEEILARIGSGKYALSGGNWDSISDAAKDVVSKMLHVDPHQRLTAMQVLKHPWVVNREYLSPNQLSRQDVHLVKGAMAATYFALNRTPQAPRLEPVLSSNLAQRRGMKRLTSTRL
Chain of Rho-associated protein kinase 2 (Homo sapiens) (O75116 whole entry, looked up): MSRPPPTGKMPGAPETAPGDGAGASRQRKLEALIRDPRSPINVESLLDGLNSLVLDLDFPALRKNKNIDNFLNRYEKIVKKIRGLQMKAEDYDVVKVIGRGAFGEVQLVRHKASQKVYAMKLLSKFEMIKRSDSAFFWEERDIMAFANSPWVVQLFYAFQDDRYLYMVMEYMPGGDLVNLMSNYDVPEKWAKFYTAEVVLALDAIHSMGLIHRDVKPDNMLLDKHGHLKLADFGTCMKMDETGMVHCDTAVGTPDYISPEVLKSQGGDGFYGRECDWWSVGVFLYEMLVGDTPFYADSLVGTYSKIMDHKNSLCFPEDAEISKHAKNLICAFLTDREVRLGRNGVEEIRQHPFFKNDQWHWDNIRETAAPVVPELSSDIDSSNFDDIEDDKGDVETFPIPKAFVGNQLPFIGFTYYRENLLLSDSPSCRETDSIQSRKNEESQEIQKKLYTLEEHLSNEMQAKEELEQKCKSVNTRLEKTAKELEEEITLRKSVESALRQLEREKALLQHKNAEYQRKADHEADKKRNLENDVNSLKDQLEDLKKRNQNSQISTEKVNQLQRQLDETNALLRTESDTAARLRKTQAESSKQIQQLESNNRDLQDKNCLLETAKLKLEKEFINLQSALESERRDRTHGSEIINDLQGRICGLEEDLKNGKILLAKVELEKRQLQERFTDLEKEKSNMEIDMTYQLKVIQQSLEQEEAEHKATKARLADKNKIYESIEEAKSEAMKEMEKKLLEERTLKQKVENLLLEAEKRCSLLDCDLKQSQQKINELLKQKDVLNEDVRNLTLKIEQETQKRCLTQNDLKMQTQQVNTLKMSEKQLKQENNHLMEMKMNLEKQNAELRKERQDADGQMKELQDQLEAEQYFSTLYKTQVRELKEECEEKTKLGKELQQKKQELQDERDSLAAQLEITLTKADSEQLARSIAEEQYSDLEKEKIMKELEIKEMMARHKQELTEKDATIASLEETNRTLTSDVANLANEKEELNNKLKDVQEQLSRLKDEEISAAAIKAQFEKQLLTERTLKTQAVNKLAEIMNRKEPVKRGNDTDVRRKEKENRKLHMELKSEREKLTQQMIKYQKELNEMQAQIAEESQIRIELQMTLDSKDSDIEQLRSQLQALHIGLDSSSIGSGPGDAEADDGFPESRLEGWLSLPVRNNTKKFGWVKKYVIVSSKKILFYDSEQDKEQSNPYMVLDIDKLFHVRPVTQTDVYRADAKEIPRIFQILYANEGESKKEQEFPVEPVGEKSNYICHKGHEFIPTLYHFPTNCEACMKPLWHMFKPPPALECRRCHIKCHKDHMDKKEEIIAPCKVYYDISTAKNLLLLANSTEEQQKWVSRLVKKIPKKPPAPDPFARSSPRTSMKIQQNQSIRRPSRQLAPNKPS
Chain of Ribosomal protein S6 kinase alpha-3 (Homo sapiens) (P51812 whole entry): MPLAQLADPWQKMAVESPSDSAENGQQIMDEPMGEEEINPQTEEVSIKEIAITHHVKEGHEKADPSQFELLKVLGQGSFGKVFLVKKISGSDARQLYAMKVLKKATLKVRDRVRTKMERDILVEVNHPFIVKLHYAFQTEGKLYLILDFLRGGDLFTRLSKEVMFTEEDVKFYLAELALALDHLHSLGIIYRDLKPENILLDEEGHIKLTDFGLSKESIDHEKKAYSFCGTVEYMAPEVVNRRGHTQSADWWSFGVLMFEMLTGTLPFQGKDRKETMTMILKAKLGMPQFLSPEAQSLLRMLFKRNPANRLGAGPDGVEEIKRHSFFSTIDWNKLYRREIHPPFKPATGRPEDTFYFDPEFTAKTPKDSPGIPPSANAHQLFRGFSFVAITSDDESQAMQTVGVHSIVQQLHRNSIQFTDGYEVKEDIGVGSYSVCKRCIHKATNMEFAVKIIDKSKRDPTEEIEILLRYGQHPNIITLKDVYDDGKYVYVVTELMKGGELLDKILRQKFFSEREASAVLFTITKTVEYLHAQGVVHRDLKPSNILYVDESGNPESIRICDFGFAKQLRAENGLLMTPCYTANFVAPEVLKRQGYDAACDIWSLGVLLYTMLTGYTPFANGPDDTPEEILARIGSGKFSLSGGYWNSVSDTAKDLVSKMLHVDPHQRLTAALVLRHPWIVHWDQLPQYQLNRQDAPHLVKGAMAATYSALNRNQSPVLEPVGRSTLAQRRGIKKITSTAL

Broadly, the inhibition is the relative decrease from the control value, in per cent. For the molecule `C[C@@H](Oc1cc(-n2cnc3ccc(OC[C@@H](O)CO)cc32)sc1C(N)=O)c1ccccc1Cl`, the inhibition in [1] is 1.51%; in [2] it was -1.65%; in [3], 0.06%; in test [4], -2.27%; in test [5], -0.2%; in [6], -0.02%. Further, the inhibition was -0.19% in test [7]; -1.09% in test [8]; -8.23% in test [9]; 0.14% in [10]; 1.42% in test [11]; -0.36% in test [12]. For the same molecule, the inhibition in [13] was 0.84%; in [14], 0.36%; in [15], 3.32%; in test [16] it was 1.35%; in [17], 5.89%; in test [18], -0.54%. Also, the inhibition in [19] was 3.27%; in test [20], -0.4%.
Regarding `N#Cc1cccc(Nc2nccc(-c3cnn4ncccc34)n2)c1`, the inhibition in test [1] came out at 46.8%; in [2] it was 10.5%; in test [3], 54.9%; in test [4], 10.8%; in test [5], 50.2%; in test [6], 4.14%. The inhibition was 25.9% in [7]; 1.47% in [8]; 2.66% in test [9]; 1.39% in test [10]; 5.33% in test [11]; 3.28% in test [12]. Further, the inhibition in [13] stood at 12.4%; in [14] it was 2.54%; in test [15], 7.07%; in [16], 0.17%; in test [17], 4.03%; in test [18], 2.01%. The inhibition in [19] came to 4.16%; in test [20] it was 1.51%.
On to `COc1cc(Nc2nccc(-c3cnn4ncccc34)n2)cc(OC)c1`, for which the inhibition in [1] is 15.9%; in test [2], -0.68%; in test [3] it was 19.6%; in test [4], 12.2%; in test [5], 57.2%; in test [6], 3.45%. Further, the inhibition is 24.4% in [7]; 0.67% in test [8]; 0.29% in test [9]; 0.75% in [10]; 8.16% in [11]; 2.33% in test [12]. Besides, the inhibition in test [13] stood at 15%; in test [14] it was 1.35%; in test [15], 3.27%; in test [16] it was 1.72%; in test [17], 4.75%; in test [18] it was 1.42%. Also, the figures for the inhibition in test [19] and in test [20] were 5.35% and 0.97%, respectively.
As to `COC(=O)c1cncc(/C=C/c2c(C)cc(O)cc2C)c1`, the inhibition is 4% in test [1]; 4.31% in test [2]; 3.64% in [3]; 3.3% in [4]; 2.75% in [5]; 1.54% in test [6]. The inhibition is 2.4% in test [7]; 1.78% in [8]; 3.76% in test [9]; 0.77% in [10]; 1.27% in test [11]; 3.8% in [12]. Also, the inhibition in test [13] came to 5.21%; in test [14], 2.26%; in test [15], 4.95%; in [16], 1.3%; in test [17] it was 2.62%; in [18], 2.03%. Besides, the inhibition stood at 2.47% in test [19] and 1.66% in [20].

Source of the values: ChEMBL document CHEMBL1961873, “Compounds: GSK PKIS; Assays: Nanosyn kinase panel” (2012).
